Results reported in PubChem BioAssay AID1347055 (National Center for Advancing Translational Sciences (NCATS), 2019).
In all, about 54,000 compounds went through this assay and about 120 (0.22%) were called active. About 8% were inconclusive and are not listed. This is one part of a sample in which actives are shown more often than they occur. The call rests on the fitted dose curve; in most records, active means well fitted inhibition curve with a large enough effect; inconclusive means small, poorly fitted or top-dose-only effect, or effect the other way; inactive means flat fitted curve, though single readings scatter.

Target: Fumarate hydratase, mitochondrial (Homo sapiens) (UniProt P07954)
Assay: Identification of activators of human fumarate hydratase by quantitative high-throughput screening; further: the screen sought activators but most active calls are inhibition curves; nearly all actives have a fitted effect of over 45% in size
Conditions: FH coupled MDH/diaphorase resazurin fluorescence, 15 min; series mostly up to 79.9 µM
Text: Fumarate hydratase (FH) is a metabolic enzyme that is part of the Krebs-cycle, and reversibly catalyzes the hydration of fumarate to malate. Mutations of the FH gene have been associated with fumarate hydratase deficiency (FHD), hereditary leiomyomatosis, renal cell cancer (HLRCC), and other diseases. Currently there are no high-quality small molecule probes for studying human fumarate hydratase. To address this, we developed a quantitative high throughput screening (qHTS) FH assay and screened a total of 57,037 compounds in dose-response. While no inhibitors of FH were confirmed, a series of phenyl-pyrrolo-pyrimidine-diones (12 compounds) were identified as activators of human fumarate hydratase. […] The binding of two compounds from the series to human fumarate hydratase was confirmed by microscale thermophoresis. The low hit rate in this screening campaign confirmed that FH is a "tough target" to modulate, and the small molecule activators of human fumarate hydratase reported here may serve as a starting point for further optimization and development into cellular probes of human FH and potential drug candidates.
For primary high-throughput screen, 3 ul of FH solution (containing 13.33nM human fumarate hydratase, 13.33IU/ml malic dehydrogenase, 0.2mM NAD, 0.067mg/ml diaphorase and 0.067mM resazurin in the assay buffer (50 mM Tris pH 8.0, 5 mM MgCl2, 0.01% Brij 3) was dispensed into each well in a black solid bottom 1536-well assay plate (Greiner Bio-One) using a BioRAPTR FRD dispenser (Beckman Coulter, Brea, CA). A 1536-well pintool dispenser outfitted with 20 nl pins (Wako Automation, San Diego, CA) was used to transfer 20 nL of DMSO-solubilized compound (Cherrypick plates) to each 1536-well assay plate. Each compound was screened at five concentrations: 15 nM, 151 nM, 1.5 uM, 15.4 uM, 76.9 uM. Following compound transfer, plates were incubated in room temperature for 10 minutes. 1 uL of substrate solution containing fumaric acid (160 uM) was dispensed via BioRAPTR FRD to initiate the reaction. Plates were immediately transferred to a ViewLux microplate imager (PerkinElmer, Waltham, MA), and any resulting resorufin fluorescence was measured (exitation/emission, 525/598 nm) at 0 and 15 minutes. The exposure time is 1 second. Fluorescence from each well was normalized using enzyme-free and DMSO-treated control wells on each plate, and changes in fluorescence (delta RFU) were calculated using the difference in fluorescent signal for each well at 15 minutes versus 0 minutes.
On the % scale 0 is the no-effect control and ±100 the full control effect.

Chain of Fumarate hydratase, mitochondrial (Homo sapiens) (P07954 whole entry, looked up): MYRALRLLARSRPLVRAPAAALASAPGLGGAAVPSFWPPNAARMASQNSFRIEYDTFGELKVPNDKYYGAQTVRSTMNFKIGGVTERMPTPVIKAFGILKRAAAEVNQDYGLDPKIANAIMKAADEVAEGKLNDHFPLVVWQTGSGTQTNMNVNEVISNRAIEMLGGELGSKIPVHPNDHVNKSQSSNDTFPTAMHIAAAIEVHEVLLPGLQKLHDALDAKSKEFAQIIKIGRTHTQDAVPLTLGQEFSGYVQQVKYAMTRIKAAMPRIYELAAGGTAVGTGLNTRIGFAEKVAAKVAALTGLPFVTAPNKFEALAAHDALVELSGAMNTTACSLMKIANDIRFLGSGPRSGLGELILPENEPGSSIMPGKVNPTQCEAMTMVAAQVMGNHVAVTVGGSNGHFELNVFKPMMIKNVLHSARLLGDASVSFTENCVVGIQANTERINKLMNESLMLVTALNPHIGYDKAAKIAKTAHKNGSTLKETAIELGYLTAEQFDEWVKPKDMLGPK

Activity change, negative = inhibition, inactive:
Cc1ccc(-c2nnc3c4ccccc4c(C)nn23)cc1NC(=O)c1cccc(Br)c1
CC1(O)CC(O)C2(O)C=COC(O[C@@H]3O[C@H](CO)[C@@H](O)[C@H](O)[C@H]3O)C12 (some centres not stated)
O=C(CSc1nccn1C1CCCC1)Nc1cc(C(F)(F)F)ccc1Cl
COc1ccc(Cl)cc1NC(=O)CSc1nc(=O)[nH]c2c1CCCC2
CC(C)CC(c1c(O)c(C=O)c(O)c(C=O)c1O)C1CCC(C)(O)C2CC(C(C)(C)O)CCC12C (configuration not stated) -6.01% [at 53.3 µM]
COc1cccc(C(=O)NCc2ccc3c(c2)CCN3C(=O)c2ccncc2)c1
CCOC(=O)c1cc(OC(=O)c2ccccc2Cl)n(-c2ccccc2)n1
[N-]=[N+]=N[C@]1(CO)O[C@@H](n2ccc(N)nc2=O)[C@@H](O)[C@@H]1O
CC(=O)N1CCc2cc(S(=O)(=O)NC(Cc3ccccc3)C(=O)NCc3ccc(C)cc3)ccc21 (configuration not stated)
CNc1nc(-c2ccc3c(N)n[nH]c3c2)cc(N2CC(C(=O)NC3CCCCC3)CCC2C)n1 (configuration not stated)
O=C(Nc1ccc2nc(SCC(=O)N3CCCc4ccccc43)sc2c1)c1ccc(F)cc1
CN(C(=O)CSc1nc2ccc(NC(=O)COc3ccccc3)cc2s1)c1ccccc1
Cc1cc(NC(=O)CC(C)C)cc(-c2nc3ncccc3o2)c1O
CCOc1ccc(-n2c(SCC(=O)NCc3ccccc3)nc3n[nH]c(C)c3c2=N)cc1
COc1cc(O)c(C(=O)CCc2ccc(O)cc2)c(O[C@@H]2O[C@H](CO)[C@@H](O)[C@H](O)[C@H]2O)c1
COC(=O)N1CCC(n2ncc3c(N4CCOCC4)nc(-c4ccc(NC(=O)Nc5ccc(CO)cc5)cc4)nc32)CC1
C[C@H]1CC[C@@H]2N(C1)C[C@@H]1[C@H]([C@@H](O)[C@H](O)[C@]3(O)[C@H]1C[C@@]14OC5(O)[C@@H](C[C@@H](O)[C@@H]31)[C@]4(C)CC[C@@H]5O)[C@]2(C)O 4.66% [at 53.3 µM]
CC(=O)/C=C/C1(O)C(C)(C)CC(O)CC1(C)O (configuration not stated)
Cc1ccc2nc(COc3cccc(NC(=O)c4ccccc4Cl)c3)cc(=O)n2c1
COC(=O)c1cc(Cl)c(NC(C)=O)cc1OC
CCOC(=O)c1[nH]c(C)c(CCC(=O)N2CCN(c3ccccc3)CC2)c1C
C=C1CCC[C@]2(C)CC/C(=C(/CO)C(=O)OC)C[C@@H]12
